{"source": "paper PMC12820563", "about": "“FoxP3 forms a head-to-head dimer in vivo and stabilizes its multimerization on adjacent microsatellites”", "note": "The full ranking holds about 16,000 sequences; the median of “rpm ratio (pull-down/input)” is about 0.94, and the highest 2% start at about 1.7. Many of the other results were omitted from the sample, so the highest values are more common in it than they were.", "data": [{"molecular_target": "T1, MBP-FoxP1dN (Mus musculus, UniProt P58462 326-579)", "T1 sequence": "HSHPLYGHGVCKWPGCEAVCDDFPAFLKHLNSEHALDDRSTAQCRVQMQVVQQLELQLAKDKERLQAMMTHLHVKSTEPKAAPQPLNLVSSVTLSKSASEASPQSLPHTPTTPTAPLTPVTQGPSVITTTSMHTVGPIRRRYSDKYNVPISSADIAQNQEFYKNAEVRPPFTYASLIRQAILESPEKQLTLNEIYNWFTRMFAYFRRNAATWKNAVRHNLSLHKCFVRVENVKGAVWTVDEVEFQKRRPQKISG", "test": "PD-seq (MBP pull-down with sequencing); 20 mM Tris-HCl pH 7.5, 100 mM NaCl, 1.5 mM MgCl2, 0.4 uM protein, 0.1 uM dsDNA library, 30 min, room temperature, amylose pull-down; high values mean tight binding", "settings": "protein: recombinant; tags: His6-MBP; chain copies: 2; dsDNA, one strand shown", "how_it_was_run": "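A degenerate double-stranded DNA library, filled in with Klenow, was added at 0.1 µM to 0.4 µM His6-MBP-tagged mouse FoxP3 or FoxP1 fragment lacking the N-terminus, expressed in E. coli. Incubation lasted 30 min at room temperature in Tris pH 7.5 buffer with NaCl and MgCl2, after which complexes were collected on amylose resin, washed three times, digested with proteinase K to free the DNA, barcoded by PCR and sequenced by Illumina. Binding is the pooled-replicate reads-per-million enrichment of pull-down over input.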", "values": [{"sequence": "GATGATTGTTCTCCCAGCTGATGAATTCCCGATGTCGAGTAAACAAATTTTCCTAATCTTTCTGTTCAAGCGCCATCTAC", "binding signal": "0.877 RPM ratio (pull-down/input)"}, {"sequence": "GATGATTGTTCTCCCAGCTGATGAATTTATTTCTTCGAGTAAACAAATTTTCCTAATCTTTCTGTTCAAGCGCCATCTAC", "binding signal": "1.29 RPM ratio (pull-down/input)"}, {"sequence": "GATGATTGTTCTCCCAGCTGATGAATTGACTAAGTCGAGTAAACAAATTTTCCTAATCTTTCTGTTCAAGCGCCATCTAC", "binding signal": "1.03 RPM ratio (pull-down/input)"}, {"sequence": "GATGATTGTTCTCCCAGCTGATGAATTTCTTTGGTCGAGTAAACAAATTTTCCTAATCTTTCTGTTCAAGCGCCATCTAC", "binding signal": "0.881 RPM ratio (pull-down/input)"}, {"sequence": "GATGATTGTTCTCCCAGCTGATGAATTATTGCAATCGAGTAAACAAATTTTCCTAATCTTTCTGTTCAAGCGCCATCTAC", "binding signal": "1.49 RPM ratio (pull-down/input)"}, {"sequence": "GATGATTGTTCTCCCAGCTGATGAATTATCTGTGTCGAGTAAACAAATTTTCCTAATCTTTCTGTTCAAGCGCCATCTAC", "binding signal": "1.03 RPM ratio (pull-down/input)"}, {"sequence": "GATGATTGTTCTCCCAGCTGATGAATTTCGCCAGTCGAGTAAACAAATTTTCCTAATCTTTCTGTTCAAGCGCCATCTAC", "binding signal": "0.805 RPM ratio (pull-down/input)"}, {"sequence": "GATGATTGTTCTCCCAGCTGATGAATTAGCTCGGTCGAGTAAACAAATTTTCCTAATCTTTCTGTTCAAGCGCCATCTAC", "binding signal": "0.829 RPM ratio (pull-down/input)"}, {"sequence": "GATGATTGTTCTCCCAGCTGATGAATTTGTGTACTCGAGTAAACAAATTTTCCTAATCTTTCTGTTCAAGCGCCATCTAC", "binding signal": "2.09 RPM ratio (pull-down/input)"}, {"sequence": "GATGATTGTTCTCCCAGCTGATGAATTATACAGTTCGAGTAAACAAATTTTCCTAATCTTTCTGTTCAAGCGCCATCTAC", "binding signal": "1.18 RPM ratio (pull-down/input)"}, {"sequence": "GATGATTGTTCTCCCAGCTGATGAATTGCAAACATCGAGTAAACAAATTTTCCTAATCTTTCTGTTCAAGCGCCATCTAC", "binding signal": "2.29 RPM ratio (pull-down/input)"}, {"sequence": "GATGATTGTTCTCCCAGCTGATGAATTGAGTATATCGAGTAAACAAATTTTCCTAATCTTTCTGTTCAAGCGCCATCTAC", "binding signal": "1.1 RPM ratio (pull-down/input)"}, {"sequence": "GATGATTGTTCTCCCAGCTGATGAATTGATGTTATCGAGTAAACAAATTTTCCTAATCTTTCTGTTCAAGCGCCATCTAC", "binding signal": "2.17 RPM ratio (pull-down/input)"}, {"sequence": "GATGATTGTTCTCCCAGCTGATGAATTTTATGTTTCGAGTAAACAAATTTTCCTAATCTTTCTGTTCAAGCGCCATCTAC", "binding signal": "1.19 RPM ratio (pull-down/input)"}, {"sequence": "GATGATTGTTCTCCCAGCTGATGAATTGTTTACTTCGAGTAAACAAATTTTCCTAATCTTTCTGTTCAAGCGCCATCTAC", "binding signal": "2.82 RPM ratio (pull-down/input)"}, {"sequence": "GATGATTGTTCTCCCAGCTGATGAATTTCTAATCTCGAGTAAACAAATTTTCCTAATCTTTCTGTTCAAGCGCCATCTAC", "binding signal": "0.82 RPM ratio (pull-down/input)"}, {"sequence": "GATGATTGTTCTCCCAGCTGATGAATTGCATTGTTCGAGTAAACAAATTTTCCTAATCTTTCTGTTCAAGCGCCATCTAC", "binding signal": "1.43 RPM ratio (pull-down/input)"}, {"sequence": "GATGATTGTTCTCCCAGCTGATGAATTCCCTACCTCGAGTAAACAAATTTTCCTAATCTTTCTGTTCAAGCGCCATCTAC", "binding signal": "0.836 RPM ratio (pull-down/input)"}]}]}
